Results published in PubChem BioAssay (NCATS).
Inconclusive results are not listed. Active and inactive are the calls of the source. Calls come from the whole dose curve; as a rule, active = well fitted inhibition curve with a large enough effect; inconclusive = small, poorly fitted or top-dose-only effect; inactive = flat fitted curve, though single readings scatter.

Columns and labels:
Assay in all cases: Cytotoxic Profiling of Annotated Libraries Using Quantitative High-Throughput Screening (AID 1296008); note: nearly all actives have a fitted effect of over 60% in size
Conditions in all cases: Five cell lines viability, CellTiter-Glo ATP luminescence, 48-72 h; max response: stronger effect = lower value
[1] = tested on: CRL-7250
Summary of the method: (§1)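 Cytotoxicity was measured as CellTiter-Glo ATP luminescence, read after 10 min at room temperature. Compound treatment of the cells lasted 48 or 72 hr at 37 degrees Celsius in a qHTS format.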

[2] = tested on: HEK293
Summary of the method: as §1

[3] = tested on: HaCat
Summary of the method: as §1

[4] = tested on: KB-3-1
Summary of the method: as §1

[5] = tested on: NIH3T3
Summary of the method: as §1

Measured: max response
% is set by controls: 0 for no effect and ±100 for the full control effect.

Cc1occc(=O)c1O[C@@H]1O[C@H](CO)[C@@H](O)[C@H](O)[C@H]1O
inactive: [1] -1.36% | [2] 2.23% | [3] | [4] | [5]

NC(=O)c1ccc(F)c2c1C[C@@H](N(C1CCC1)C1CCC1)CO2
inactive: [1] | [2] -5.17% | [3] | [4] 4.79% | [5] 3.88%

NC(N)=NCCC[C@H](NC(=O)c1sccc1NS(=O)(=O)c1cccc2nsnc12)C(=O)O
inactive: [1] | [2] -1.44% | [3] -1.15% | [4] | [5]

CCOc1ncc(S(=O)(=O)N2CCN(CC)CC2)cc1-c1nc2c(CC)n(CCOC)nc2c(=O)[nH]1
inactive: [1] | [2] -6.31% | [3] 2.49% | [4] | [5]

CC1(C)CC=C(c2cnc3ccccc3c2)c2cc(C(=O)Nc3ccc(C(=O)O)cc3)ccc21
inactive: [1] | [2] 2.92% | [3] | [4] | [5] -2.18%

C/C=C(\C)C(=O)OC[C@H]1O[C@H](O[C@H]2O[C@H](CO)[C@@H](O)[C@H](O)[C@H]2O[C@@H]2O[C@H](CO)[C@@H](O)[C@H](O)[C@H]2O)[C@H](O[C@@H]2O[C@H](CO)[C@@H](O)[C@H](O)[C@H]2O)[C@@H](O)[C@@H]1O
inactive: [1] 0.965% | [2] -1.76% | [3] | [4] | [5]

NC1(c2ccc(NC(=O)c3ccnc(-c4cc(C(=O)O)ccn4)c3)cc2)CC1
inactive: [1] | [2] -8.28% | [3] | [4] | [5]
